Bioassay records from PubChem BioAssay.
Sampled rows, rich in hits. Any-hit rate of the full collection: about 8%.
KB-3-1 cytotox: kills parental KB-3-1 adenocarcinoma cells | KB-3-1 viability, CellTiter-Glo ATP luminescence, 72 h | hit rate 1.4% among 400,000 | Potency, µM (top dose mostly 46.1 µM), most hits filed as cytotoxic; also: nearly all actives have a fitted effect of over 60% in size
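Cells are dispensed, compounds pinned in, plates held at 37 °C for 72 h, then CellTiter-Glo is added and luminescence read after 10 minutes. Cell line: parental KB-3-1 in phenol-red-free DMEM, 10% FBS.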
HT1080 IDH1KD tx: kills HT-1080 cells with IDH1 knockdown; HT-1080 IDH1 knockdown viability, ATP luminescence, 48 h; Potency, µM (doses to about 46.1 µM), actives largely listed as cytotoxic; hit rate 2% among 360,000
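Viability of IDH1-knockdown HT-1080 fibrosarcoma cells was assessed by CellTiter-Glo after 48 h at 37 °C with titrated compound; concentration-effect curves were classified by fit quality and response size.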
KB-V1 cytotox: kills drug-selected multidrug resistant KB-V1 cells; AID 1347076; hit rate 3.4% among 400,000; Potency, µM (top dose mostly 46.1 µM), usual class: cytotoxic; KB-V1 MDR cells viability, CellTiter-Glo, 72 h; also: nearly all actives have a fitted effect of over 60% in size
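Compound-treated KB-V1 multidrug-resistant cells, 72 h, 37 degrees C; viability by CellTiter-Glo. Fitted qHTS curves give the values.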
MCF10A rerep: induces DNA re-replication in MCF 10a normal breast cells; MCF 10A DNA re-replication, Hoechst nuclear intensity, 48 h; Potency, µM (doses to about 46.1 µM), usual class: activators; hit rate 2.9% among 350,000; also: nearly all actives have a fitted effect of over 50% in size
HT1080-NT tox: kills 2HG-producing HT-1080-NT fibrosarcoma cells; HT-1080-NT fibrosarcoma viability, CellTiter-Glo ATP luminescence, 48 h; Potency, µM (series often up to 46.1 µM), most hits filed as cytotoxic; hit rate 1.6% among 360,000;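 also: NT is the 2HG producing partner of a matched IDH1 knockdown line; nearly all actives have a fitted effect of over 55% in size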
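Luminescent CellTiter-Glo readout after 48 hours of compound exposure at 37 degrees C defined viability of HT-1080-NT cells. Activity was normalized to DMSO wells and cell-free media wells; concentration-response curves were fitted and assigned curve classes.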
SW480 rerep: inducers of DNA re-replication in SW480 colon cancer cells; SW480 DNA re-replication, Hoechst DNA content imaging, 48 h; AID 624297; hit rate 1.8% among 340,000; Potency, µM (top dose mostly 46.1 µM), usual class: activators; also: nearly all actives have a fitted effect of over 55% in size
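Readout is total intensity of Hoechst-stained nuclei, excited at 405 nm and collected at 500-530 nm. Compound treatment lasted 48 hr at 37 C in 5% CO2 before staining.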
A number is an active result; – = inactive; ? = inconclusive; · = no result shown; [ ] = dose if it differs, or a comment. Calls follow the shape of the dose curve; as a rule, active = well fitted curve in the direction sought with a large enough effect; inconclusive = small, poorly fitted or top-dose-only effect, or another doubt; inactive = no such curve, though single readings can be large; an effect the other way counts as inactive or inconclusive.

SMILES | KB-3-1 cytotox | HT1080 IDH1KD tx | KB-V1 cytotox | MCF10A rerep | HT1080-NT tox | SW480 rerep
Cc1ccc(S(=O)(=O)n2ccc3c(OCCOCCNCc4ccc(F)cc4)cccc32)cc1 | ? | 20.6µM | ? | ? | 16.4µM | –
C=CC(=O)N1c2ccccc2Sc2ccc(NC(=O)OCC)cc21 | ? | ? | – | 6.5µM | ? | ?
O=C(NC1CCCC1)C(c1ccco1)N(Cc1ccccc1)C(=O)c1csnn1 (stereo not given) | – | – | 13µM | – | – | –
CCCCC(=O)Nc1cccc(NC(=S)NC(=O)C(C)C)c1 | – | – | 21µM | – | – | –
O=C(CC(Sc1ccc(Br)cc1)C(=O)O)c1ccc(F)cc1 (stereo not given) | – | – | – | 23µM | – | ?
COc1ccc(-n2cc(-c3ccccc3)[nH]c2=S)c(OC)c1 | 16.4µM | ? | – | 16.4µM | ? | 18.4µM
CCOc1ccc(NC2=C(OC)C(=O)c3ccccc3C2=O)cc1 | – | – | ? | – | – | –
COc1ccc(CNC(=O)Cn2cnc3c(OCc4ccccc4)ncnc32)cc1 | – | – | – | – | – | –
COc1ccc(C(=O)Nc2cc3c(cc2Cl)OCCCO3)cc1 | – | – | – | – | – | –
CCN1CCN(Cc2ccc(NC(=O)c3cc(NC(=O)c4cncc(-c5ccc(C#N)cc5)c4)cc(OC)c3)cc2C(F)(F)F)CC1 | ? | ? | – | 10µM | ? | –[9.22 µM]
Oc1ccc(/C=C/c2nc(-c3ccccc3O)n(-c3ccccc3)n2)cc1 | – | ? | ? | 16.4µM | ? | ?
Cc1ccc(Cn2ccsc2=NC(=O)COC(=O)c2ccc(NC(=O)CC#N)cc2)cc1 | ? | – | – | – | – | –
CCOc1ccc(CCNC(=O)CSc2nn(-c3ccc(C)c(Cl)c3)c(=S)s2)cc1OCC | – | – | 6.51µM | ? | – | –
CCOc1cc(CNc2ccc(O)cc2)ccc1OCc1ccc(Cl)cc1Cl | – | – | ? | ? | – | ?
COc1ccccc1NC(=O)C1=C(C)Nc2ncnn2C1c1ccccc1C (stereo not given) | – | – | – | –[0.0737 µM] | – | 4.1µM
CCOC(=O)COc1cccc2c(=O)n(CC(=O)NCc3ccc(F)cc3)ccc12 | 0.58µM | 1µM | 1.5µM | ? | 1.2µM | ?
Cc1cc(N2CCOCC2)nc2ccc(NC(=S)N3CCCCC3C)cc12 (stereo not given) | – | ? | – | 14.6µM | ? | 18.4µM
CCn1cc(CN2CCCC(C(=O)c3ccc(-c4ccccc4)cc3)C2)cn1 (stereo not given) | ? | 23.1µM | – | ? | ? | ?
Cc1cc2oc3c(c(=O)c2cc1C)C(c1ccc(C(C)C)cc1)N(c1nc(C)c(C)s1)C3=O (stereo not given) | – | · | – | · | · | ·
CCOc1ccccc1NC1=CC(=O)CC(c2ccccc2)C1 (stereo not given) | – | 13µM | ? | ? | ? | ?
CCc1cnc2c(c1SCC(=O)Nc1cc(Cl)ccc1OC)c(=O)n(C)c(=O)n2C | – | · | – | · | · | ·
CCn1c2ccccc2c2cc(/C=N/n3cn[nH]c3=S)ccc21 | – | – | ? | ? | – | 3.66µM
O=C1NC(Cc2ccccc2)C(=O)Nc2ccc(Br)cc21 (stereo not given) | – | – | – | – | – | –
C[C@H](CO)N1C[C@H](C)[C@@H](CN(C)S(=O)(=O)c2cccs2)OCc2cnnn2CCCC1=O | – | – | – | · | – | ·
COc1ccc(-c2cnc(C)o2)cc1S(=O)(=O)Nc1ccc(C)c(F)c1 | 5.8µM | · | 5.8µM | · | · | ·
SMILES | KB-3-1 cytotox | HT1080 IDH1KD tx | KB-V1 cytotox | MCF10A rerep | HT1080-NT tox | SW480 rerep
O=C(Cn1cnc2c(OCc3ccccc3)ncnc21)N[C@H](CO)Cc1cc2ccccc2[nH]1 | – | – | – | – | – | –
CC(C)CC(=O)N1CCN(Cc2ccc(Cl)cc2)CC1 | – | – | – | ? | – | –
O=C(c1ccc(Cl)c(S(=O)(=O)N2CCc3ccccc32)c1)N1CCN(c2ccccc2O)CC1 | – | ? | 18.4µM | ? | – | –
CC1CCc2onc(C(=O)O)c2C1 (stereo not given) | – | – | – | – | – | –
Fc1ccc(C2CC(c3ccco3)=NN2c2ccccc2)cc1 (stereo not given) | – | – | – | 0.92µM | – | 20.6µM
N#Cc1ccccc1Cn1cc(/C=C/[N+](=O)[O-])c2ccccc21 | ? | 23µM | ? | 4.1µM | 23µM | ?
CC(CC(=O)Nc1ccc(F)cc1)S(=O)(=O)c1cc2c3c(c1)CCN3C(=O)CC2 (stereo not given) | – | · | – | · | · | ·
COC(=O)c1cc(NC(=O)c2cc3sccc3n2Cc2ccc(Cl)cc2)cc(C(=O)OC)c1 | – | · | – | · | · | ·
O=C(c1ccccc1)N1CCN(Cc2ccc3c(c2)OCO3)CC1 | – | – | – | – | – | –
COc1ccccc1NC(=O)c1cc(S(=O)(=O)N(C)C2CCCCC2)ccc1F | – | · | – | · | · | ·
COc1ccccc1NC(=O)N1CCC(c2nc3cc(C)c(C)cc3[nH]2)CC1 | 1.6µM | 5.8µM | 9.2µM | 3.7µM | 5.8µM | 5.8µM
CCCn1c(N)c(Sc2ccc([N+](=O)[O-])cc2)c(=O)n(CCC)c1=O | – | – | – | – | – | –
Cc1nn(Cc2ccc(Cl)cc2)c(C)c1NC(=O)CCCn1nc(C)c([N+](=O)[O-])c1C | – | – | ? | – | – | –
